# From the supplement of paper PMC11732987, “Enantioselective OTUD7B fragment discovery through chemoproteomics screening and high-throughput optimisation” (Communications Chemistry, 2025)
# A number with no mark means an inactive call.
# Experiments:
# Test in all cases: log2 ratio of Biotin-Ahx-Ub-VS probe labelling (fragment/DMSO); higher = less target engagement (more negative = stronger competition), active = hit call of the paper (q ≤ 0.05, log2 ratio ≤ -1)
# Settings in all cases: compound concentration: 200 uM; treatment time: 3 h
# OTUD6B = biological target: T1, OTUD6B (UniProt Q8N6M0)
# T1 sequence (whole entry): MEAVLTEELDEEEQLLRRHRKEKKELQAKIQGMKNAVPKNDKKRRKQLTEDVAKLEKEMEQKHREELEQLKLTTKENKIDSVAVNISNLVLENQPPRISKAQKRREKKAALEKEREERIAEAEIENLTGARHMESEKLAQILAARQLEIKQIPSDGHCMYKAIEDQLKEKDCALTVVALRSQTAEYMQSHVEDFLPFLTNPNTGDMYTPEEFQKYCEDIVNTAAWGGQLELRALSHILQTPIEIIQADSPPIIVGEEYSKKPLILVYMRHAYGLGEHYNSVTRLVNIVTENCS
# How it was run: (§1)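 Average log2 ratios of fragment over vehicle were obtained by unpaired t-test from global-median-normalised Spectronaut label-free quantities. Proteins with ≥2 unique peptides were included. HEK293T lysate (495 µg per sample) was treated in triplicate with fragment at 200 µM or vehicle for 3 h, then with Biotin-Ahx-Ub-VS at 0.5 µM final for 1 h, and labelled DUBs were NeutrAvidin-enriched and run by diaPASEF LC-MS/MS.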
# OTUD7B = biological target: T2, OTUD7B (UniProt Q6GQQ9)
# T2 sequence (whole entry): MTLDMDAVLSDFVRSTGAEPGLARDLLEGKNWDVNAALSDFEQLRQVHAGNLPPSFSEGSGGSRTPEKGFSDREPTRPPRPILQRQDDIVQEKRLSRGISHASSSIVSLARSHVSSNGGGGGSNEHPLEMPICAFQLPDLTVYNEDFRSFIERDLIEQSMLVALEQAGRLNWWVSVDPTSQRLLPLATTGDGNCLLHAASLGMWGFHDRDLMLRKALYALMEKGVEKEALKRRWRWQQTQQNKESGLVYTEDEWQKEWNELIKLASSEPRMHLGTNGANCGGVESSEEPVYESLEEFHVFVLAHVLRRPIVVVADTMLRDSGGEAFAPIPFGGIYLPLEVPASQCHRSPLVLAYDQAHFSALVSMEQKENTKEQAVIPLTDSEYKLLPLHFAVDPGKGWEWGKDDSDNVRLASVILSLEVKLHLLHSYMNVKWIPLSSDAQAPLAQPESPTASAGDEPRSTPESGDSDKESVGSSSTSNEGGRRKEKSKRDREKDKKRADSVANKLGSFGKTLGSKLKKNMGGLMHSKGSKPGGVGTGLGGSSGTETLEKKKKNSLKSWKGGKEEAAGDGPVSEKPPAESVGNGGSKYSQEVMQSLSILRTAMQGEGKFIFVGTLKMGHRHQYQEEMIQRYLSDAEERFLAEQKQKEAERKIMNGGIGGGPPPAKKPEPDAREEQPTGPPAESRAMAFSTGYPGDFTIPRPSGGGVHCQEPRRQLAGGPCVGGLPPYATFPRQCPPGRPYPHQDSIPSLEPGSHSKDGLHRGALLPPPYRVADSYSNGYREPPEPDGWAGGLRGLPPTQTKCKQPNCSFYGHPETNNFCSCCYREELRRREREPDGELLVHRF
# How it was run: as §1
# PRPF8 = PRPF8 (UniProt Q6P2Q9)
# How it was run: as §1
# PSMD7 = biological target: T3, PSMD7 (UniProt P51665)
# T3 sequence (whole entry): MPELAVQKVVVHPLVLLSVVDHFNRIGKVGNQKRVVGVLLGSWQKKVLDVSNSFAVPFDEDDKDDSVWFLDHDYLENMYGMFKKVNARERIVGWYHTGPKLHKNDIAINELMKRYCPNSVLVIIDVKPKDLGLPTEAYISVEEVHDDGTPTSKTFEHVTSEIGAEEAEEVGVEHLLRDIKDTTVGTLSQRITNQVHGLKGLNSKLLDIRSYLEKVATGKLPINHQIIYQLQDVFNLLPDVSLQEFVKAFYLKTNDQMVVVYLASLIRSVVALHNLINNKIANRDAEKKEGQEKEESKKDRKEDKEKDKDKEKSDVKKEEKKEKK
# How it was run: as §1
# UCHL1 = UCHL1 (UniProt P09936)
# UCHL1, sequence (P09936 whole entry, looked up): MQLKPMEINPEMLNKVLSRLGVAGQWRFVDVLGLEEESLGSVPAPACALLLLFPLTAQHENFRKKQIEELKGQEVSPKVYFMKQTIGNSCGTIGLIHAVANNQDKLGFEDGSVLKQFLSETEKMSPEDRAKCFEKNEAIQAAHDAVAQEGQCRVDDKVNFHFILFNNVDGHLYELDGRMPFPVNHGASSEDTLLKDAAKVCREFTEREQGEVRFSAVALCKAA
# How it was run: as §1
# UCHL3 = biological target: T4, UCHL3 (UniProt P15374)
# T4 sequence (whole entry): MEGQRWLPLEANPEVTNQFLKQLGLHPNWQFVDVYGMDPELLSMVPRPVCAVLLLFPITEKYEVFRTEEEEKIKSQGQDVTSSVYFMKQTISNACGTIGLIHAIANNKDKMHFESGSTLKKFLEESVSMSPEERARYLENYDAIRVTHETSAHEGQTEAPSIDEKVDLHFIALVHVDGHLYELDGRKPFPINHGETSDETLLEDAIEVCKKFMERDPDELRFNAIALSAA
# How it was run: as §1
# UCHL5 = biological target: T5, UCHL5 (UniProt Q9Y5K5)
# T5 sequence (whole entry): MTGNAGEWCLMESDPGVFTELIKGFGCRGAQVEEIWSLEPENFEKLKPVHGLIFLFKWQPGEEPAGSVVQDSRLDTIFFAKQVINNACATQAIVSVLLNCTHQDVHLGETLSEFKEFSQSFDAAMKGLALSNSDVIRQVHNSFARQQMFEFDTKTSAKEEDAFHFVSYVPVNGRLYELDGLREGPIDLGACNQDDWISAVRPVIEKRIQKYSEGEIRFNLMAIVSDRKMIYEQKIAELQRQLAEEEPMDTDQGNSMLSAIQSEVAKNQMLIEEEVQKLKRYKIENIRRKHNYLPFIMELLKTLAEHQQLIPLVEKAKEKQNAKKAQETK
# How it was run: as §1
# USP10 = USP10 (UniProt Q14694)
# USP10, sequence (Q14694 whole entry): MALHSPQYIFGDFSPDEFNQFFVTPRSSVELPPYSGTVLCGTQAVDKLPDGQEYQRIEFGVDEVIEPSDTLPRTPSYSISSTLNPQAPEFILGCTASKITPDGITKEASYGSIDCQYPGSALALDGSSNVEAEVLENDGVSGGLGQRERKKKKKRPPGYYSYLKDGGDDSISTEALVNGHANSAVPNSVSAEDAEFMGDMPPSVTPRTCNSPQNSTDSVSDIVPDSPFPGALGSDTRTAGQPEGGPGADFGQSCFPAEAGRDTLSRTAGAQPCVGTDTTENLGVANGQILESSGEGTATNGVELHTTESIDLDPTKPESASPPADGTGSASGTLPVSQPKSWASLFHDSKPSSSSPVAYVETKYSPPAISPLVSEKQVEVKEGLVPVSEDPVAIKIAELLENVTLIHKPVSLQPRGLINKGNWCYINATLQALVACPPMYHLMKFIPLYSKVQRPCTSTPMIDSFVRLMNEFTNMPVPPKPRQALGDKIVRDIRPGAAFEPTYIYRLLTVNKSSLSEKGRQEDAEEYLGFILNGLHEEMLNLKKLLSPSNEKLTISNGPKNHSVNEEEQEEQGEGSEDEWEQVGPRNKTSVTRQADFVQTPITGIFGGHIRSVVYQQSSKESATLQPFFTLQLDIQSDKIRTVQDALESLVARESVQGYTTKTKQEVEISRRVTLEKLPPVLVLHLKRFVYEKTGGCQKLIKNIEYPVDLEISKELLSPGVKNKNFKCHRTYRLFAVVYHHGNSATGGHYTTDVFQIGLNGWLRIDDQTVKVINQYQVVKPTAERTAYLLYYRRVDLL
# How it was run: as §1
# USP15 = biological target: T6, USP15 (UniProt Q9Y4E8)
# T6 sequence (whole entry): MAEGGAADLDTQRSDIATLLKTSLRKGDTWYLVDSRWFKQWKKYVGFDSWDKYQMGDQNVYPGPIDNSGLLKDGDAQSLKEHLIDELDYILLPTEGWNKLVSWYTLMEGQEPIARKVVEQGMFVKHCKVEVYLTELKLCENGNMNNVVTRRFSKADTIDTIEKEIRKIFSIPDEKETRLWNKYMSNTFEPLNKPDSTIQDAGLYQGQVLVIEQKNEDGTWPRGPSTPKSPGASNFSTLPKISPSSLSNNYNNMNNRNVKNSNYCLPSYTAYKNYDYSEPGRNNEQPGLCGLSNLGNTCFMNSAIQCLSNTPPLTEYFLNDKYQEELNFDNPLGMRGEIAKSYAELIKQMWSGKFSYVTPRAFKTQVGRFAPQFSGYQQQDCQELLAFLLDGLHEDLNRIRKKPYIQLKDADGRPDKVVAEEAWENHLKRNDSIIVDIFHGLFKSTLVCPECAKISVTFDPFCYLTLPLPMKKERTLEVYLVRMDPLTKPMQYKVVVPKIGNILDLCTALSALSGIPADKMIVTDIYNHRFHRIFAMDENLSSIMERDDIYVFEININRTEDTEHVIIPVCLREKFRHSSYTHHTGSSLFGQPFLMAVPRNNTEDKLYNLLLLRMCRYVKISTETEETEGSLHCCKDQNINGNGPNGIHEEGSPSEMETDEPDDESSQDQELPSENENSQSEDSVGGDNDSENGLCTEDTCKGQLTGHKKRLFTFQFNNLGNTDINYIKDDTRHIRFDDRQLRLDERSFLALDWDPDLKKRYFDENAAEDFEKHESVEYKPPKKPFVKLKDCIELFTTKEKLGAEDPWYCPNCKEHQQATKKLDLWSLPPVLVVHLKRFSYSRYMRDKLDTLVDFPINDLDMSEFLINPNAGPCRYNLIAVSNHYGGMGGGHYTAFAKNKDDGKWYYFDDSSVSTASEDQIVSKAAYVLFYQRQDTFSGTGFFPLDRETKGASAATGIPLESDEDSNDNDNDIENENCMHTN
# How it was run: as §1
# USP16 = USP16 (UniProt Q9Y5T5)
# USP16, sequence (Q9Y5T5 whole entry, looked up): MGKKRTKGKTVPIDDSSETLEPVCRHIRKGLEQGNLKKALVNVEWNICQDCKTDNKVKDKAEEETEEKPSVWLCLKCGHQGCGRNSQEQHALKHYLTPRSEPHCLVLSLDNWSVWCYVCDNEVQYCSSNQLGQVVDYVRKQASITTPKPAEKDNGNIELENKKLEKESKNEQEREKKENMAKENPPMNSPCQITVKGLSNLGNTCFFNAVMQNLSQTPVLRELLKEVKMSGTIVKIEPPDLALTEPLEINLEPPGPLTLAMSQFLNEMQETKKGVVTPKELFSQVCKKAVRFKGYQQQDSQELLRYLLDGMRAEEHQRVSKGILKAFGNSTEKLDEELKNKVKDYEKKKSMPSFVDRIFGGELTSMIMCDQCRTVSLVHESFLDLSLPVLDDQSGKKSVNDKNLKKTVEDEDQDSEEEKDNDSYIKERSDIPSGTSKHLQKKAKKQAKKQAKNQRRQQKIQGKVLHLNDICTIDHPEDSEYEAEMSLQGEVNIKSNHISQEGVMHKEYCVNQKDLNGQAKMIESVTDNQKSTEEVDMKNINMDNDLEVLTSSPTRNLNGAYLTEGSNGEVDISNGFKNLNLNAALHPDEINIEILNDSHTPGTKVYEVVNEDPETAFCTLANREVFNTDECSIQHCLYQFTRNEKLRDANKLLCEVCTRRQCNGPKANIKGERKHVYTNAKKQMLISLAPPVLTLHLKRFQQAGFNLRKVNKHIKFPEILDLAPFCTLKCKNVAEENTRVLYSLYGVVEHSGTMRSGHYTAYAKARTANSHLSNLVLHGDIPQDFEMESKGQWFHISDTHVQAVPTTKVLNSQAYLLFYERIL
# How it was run: as §1
smiles,measurement,setting,value
O=C(CCl)Nc1nc(-c2cccs2)cs1,log2 ratio of Biotin-Ahx-Ub-VS probe labelling,OTUD6B,-0.434
same,log2 ratio of Biotin-Ahx-Ub-VS probe labelling,OTUD7B,-0.695
same,log2 ratio of Biotin-Ahx-Ub-VS probe labelling,PRPF8,0.14
same,log2 ratio of Biotin-Ahx-Ub-VS probe labelling,PSMD7,-0.0595
same,log2 ratio of Biotin-Ahx-Ub-VS probe labelling,UCHL1,-1.45 (active)
same,log2 ratio of Biotin-Ahx-Ub-VS probe labelling,UCHL3,0.426
same,log2 ratio of Biotin-Ahx-Ub-VS probe labelling,UCHL5,-2.61 (active)
same,log2 ratio of Biotin-Ahx-Ub-VS probe labelling,USP10,-0.0951
same,log2 ratio of Biotin-Ahx-Ub-VS probe labelling,USP15,-0.354
same,log2 ratio of Biotin-Ahx-Ub-VS probe labelling,USP16,-0.00927
